Measured values reported in the supplement of paper PMC10849652.
Targets with a hit are over-represented here; the source holds about 8,800 in all. About 0.5% of all pairs of compound and target were hits.

What was measured:
Assay in all cases: log2 fold change, soluble protein after heating vs DMSO (PISA); higher = thermal stabilisation; K562 lysate, 10 uM; active = over 0.2 and 3.5 SD of the protein, either way, in both replicates (recomputed)
[1] = compound: NCC(=O)Nc1ccc(-n2nc(C(F)(F)F)cc2-c2ccc3c(ccc4ccccc43)c2)cc1
Method in brief: (§1)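 The values are log-two fold changes in thermal stability compared with solvent controls and come from duplicates. They were obtained by TMTpro 16plex LC-MS/MS, with channel sums equalised, on the supernatant after 21,000xg for 90 min. That supernatant came from crude K562 extract at 1 mg/mL protein treated with 10 μM compound for 30 min, heated for 3 min across 48°C-58°C, pooled and brought to 0.5% NP-40 at 4°C.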

vorinostat = compound: O=C(CCCCCCC(=O)Nc1ccccc1)NO [vorinostat]
Method in brief: as §1

silmitasertib = compound: O=C(O)c1ccc2c(c1)nc(Nc1cccc(Cl)c1)c1ccncc12 [silmitasertib]
Method in brief: as §1

[2] = compound: O=C1NC(=O)C(c2cnc3ccccn23)=C1c1cn2c3c(cc(F)cc13)CN(C(=O)N1CCCCC1)CC2
Method in brief: as §1

entospletinib = compound: c1cn2cc(-c3ccc4cn[nH]c4c3)nc(Nc3ccc(N4CCOCC4)cc3)c2n1 [entospletinib]
Method in brief: as §1

Measured: log2 fold change

WDR62 isoform 4 (UniProt O43379)
inactive: [1] 0.045 | silmitasertib 0.01 | [2] -0.014 | entospletinib -0.016
active: vorinostat -0.423

YBEY (UniProt P58557)
Sequence of UniProt P58557 (P58557 whole entry, looked up): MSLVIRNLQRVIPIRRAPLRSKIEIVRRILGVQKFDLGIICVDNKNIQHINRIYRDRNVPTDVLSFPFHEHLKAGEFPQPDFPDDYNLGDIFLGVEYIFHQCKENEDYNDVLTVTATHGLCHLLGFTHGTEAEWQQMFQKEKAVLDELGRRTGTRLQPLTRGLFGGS
inactive: [1] 0.035 | vorinostat -0.136 | silmitasertib 0.063 | entospletinib 0.029

ZNF644 (UniProt Q9H582)
Sequence of UniProt Q9H582 (Q9H582 whole entry, looked up): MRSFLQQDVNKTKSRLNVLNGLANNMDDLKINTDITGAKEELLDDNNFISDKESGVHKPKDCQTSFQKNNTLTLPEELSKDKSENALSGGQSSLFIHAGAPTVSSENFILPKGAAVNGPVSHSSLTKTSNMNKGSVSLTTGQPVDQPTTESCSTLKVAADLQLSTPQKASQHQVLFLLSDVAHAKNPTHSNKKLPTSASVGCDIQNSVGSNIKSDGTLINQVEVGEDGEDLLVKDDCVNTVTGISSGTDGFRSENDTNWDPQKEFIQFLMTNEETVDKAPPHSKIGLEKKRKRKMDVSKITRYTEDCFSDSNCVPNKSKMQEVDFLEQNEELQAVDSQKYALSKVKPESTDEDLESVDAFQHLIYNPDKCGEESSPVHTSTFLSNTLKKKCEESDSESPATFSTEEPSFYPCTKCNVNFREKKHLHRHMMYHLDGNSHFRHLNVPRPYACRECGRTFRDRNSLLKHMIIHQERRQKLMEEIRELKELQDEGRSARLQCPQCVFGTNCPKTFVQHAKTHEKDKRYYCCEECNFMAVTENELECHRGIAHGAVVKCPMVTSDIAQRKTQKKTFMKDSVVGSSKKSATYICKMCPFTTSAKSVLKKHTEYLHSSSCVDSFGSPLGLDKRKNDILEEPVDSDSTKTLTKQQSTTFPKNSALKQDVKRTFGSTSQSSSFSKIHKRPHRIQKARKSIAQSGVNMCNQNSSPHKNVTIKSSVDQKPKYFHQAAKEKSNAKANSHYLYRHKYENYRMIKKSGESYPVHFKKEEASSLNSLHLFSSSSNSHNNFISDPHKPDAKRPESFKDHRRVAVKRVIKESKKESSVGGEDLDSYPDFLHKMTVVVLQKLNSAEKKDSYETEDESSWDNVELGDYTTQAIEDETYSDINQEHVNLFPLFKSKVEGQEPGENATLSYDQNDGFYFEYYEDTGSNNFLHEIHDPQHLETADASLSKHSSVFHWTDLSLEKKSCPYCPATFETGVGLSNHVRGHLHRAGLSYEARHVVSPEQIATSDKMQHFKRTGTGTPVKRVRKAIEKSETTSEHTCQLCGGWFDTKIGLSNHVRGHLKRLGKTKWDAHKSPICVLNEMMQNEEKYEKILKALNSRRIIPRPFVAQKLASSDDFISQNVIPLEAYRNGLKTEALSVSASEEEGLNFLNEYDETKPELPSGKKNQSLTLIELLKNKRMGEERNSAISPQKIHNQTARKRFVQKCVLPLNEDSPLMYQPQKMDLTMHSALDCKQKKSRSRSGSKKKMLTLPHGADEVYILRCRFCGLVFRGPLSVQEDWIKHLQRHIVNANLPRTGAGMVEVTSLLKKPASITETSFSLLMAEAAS
inactive: [1] -0.007 | vorinostat 0.222 | silmitasertib -0.092 | [2] 0.016 | entospletinib -0.022

WAC (UniProt Q9BTA9)
Sequence of UniProt Q9BTA9 (Q9BTA9 whole entry, looked up): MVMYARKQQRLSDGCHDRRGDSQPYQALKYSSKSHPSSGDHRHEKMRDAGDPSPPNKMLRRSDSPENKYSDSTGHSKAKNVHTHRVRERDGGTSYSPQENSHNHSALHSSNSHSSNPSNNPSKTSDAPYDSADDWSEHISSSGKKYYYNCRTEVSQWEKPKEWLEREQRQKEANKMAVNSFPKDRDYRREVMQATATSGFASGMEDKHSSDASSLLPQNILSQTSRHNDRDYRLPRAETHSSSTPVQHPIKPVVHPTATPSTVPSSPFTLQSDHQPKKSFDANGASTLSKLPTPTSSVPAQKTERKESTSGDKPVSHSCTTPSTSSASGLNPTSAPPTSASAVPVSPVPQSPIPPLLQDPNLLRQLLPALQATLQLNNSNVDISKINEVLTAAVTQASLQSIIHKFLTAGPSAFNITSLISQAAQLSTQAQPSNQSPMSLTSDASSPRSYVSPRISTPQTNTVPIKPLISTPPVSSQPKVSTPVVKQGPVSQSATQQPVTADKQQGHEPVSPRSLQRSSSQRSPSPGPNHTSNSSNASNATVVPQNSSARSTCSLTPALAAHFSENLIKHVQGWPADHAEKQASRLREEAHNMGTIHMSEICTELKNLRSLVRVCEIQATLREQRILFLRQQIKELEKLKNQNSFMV
active: vorinostat -0.309
inactive: [1] 0.011 | silmitasertib -0.031 | [2] -0.014 | entospletinib -0.046

ZKSCAN8 (UniProt Q15776)
Sequence of UniProt Q15776 (Q15776 whole entry, looked up): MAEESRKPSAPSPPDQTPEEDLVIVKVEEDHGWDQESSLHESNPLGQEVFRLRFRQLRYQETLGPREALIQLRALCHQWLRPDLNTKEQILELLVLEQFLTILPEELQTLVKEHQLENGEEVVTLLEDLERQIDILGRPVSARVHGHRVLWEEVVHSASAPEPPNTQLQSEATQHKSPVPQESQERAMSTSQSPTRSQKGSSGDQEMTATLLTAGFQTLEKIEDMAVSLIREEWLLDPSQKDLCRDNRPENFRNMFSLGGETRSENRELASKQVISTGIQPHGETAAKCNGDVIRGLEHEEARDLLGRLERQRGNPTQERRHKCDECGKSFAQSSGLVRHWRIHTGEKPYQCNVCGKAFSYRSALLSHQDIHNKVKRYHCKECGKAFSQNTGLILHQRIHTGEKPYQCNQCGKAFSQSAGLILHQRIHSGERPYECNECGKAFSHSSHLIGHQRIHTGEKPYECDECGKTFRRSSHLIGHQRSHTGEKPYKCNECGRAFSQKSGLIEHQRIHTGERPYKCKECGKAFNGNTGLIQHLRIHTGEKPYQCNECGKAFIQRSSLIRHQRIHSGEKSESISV
inactive: [1] 0.015 | vorinostat 0.229 | silmitasertib -0.005 | [2] 0.055 | entospletinib -0.002

WDR36 (UniProt Q8NI36)
Sequence of UniProt Q8NI36 (Q8NI36 whole entry, looked up): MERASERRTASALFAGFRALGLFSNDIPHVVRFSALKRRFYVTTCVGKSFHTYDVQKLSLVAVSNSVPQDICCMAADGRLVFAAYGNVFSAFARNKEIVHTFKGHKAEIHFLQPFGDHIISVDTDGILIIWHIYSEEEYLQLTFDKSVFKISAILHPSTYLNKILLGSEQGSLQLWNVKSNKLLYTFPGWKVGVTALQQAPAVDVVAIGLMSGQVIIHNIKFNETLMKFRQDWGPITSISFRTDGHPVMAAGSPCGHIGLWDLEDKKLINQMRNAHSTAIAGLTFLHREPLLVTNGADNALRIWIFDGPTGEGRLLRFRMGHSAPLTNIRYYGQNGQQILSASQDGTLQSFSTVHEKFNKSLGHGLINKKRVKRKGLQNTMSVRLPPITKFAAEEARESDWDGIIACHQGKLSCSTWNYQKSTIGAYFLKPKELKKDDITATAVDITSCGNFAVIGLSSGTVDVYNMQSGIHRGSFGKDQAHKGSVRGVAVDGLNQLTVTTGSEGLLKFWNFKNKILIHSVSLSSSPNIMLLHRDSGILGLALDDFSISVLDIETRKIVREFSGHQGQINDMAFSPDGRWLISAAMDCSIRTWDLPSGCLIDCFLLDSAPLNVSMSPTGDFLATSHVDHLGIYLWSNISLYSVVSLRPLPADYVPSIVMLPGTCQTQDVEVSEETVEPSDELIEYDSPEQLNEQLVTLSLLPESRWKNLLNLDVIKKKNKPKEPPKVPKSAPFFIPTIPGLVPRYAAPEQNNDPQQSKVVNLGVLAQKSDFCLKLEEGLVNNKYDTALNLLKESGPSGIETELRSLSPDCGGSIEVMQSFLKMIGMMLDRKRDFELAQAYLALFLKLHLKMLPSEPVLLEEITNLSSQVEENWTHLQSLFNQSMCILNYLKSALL
inactive: [1] -0.051 | silmitasertib 0.044 | [2] 0.028 | entospletinib -0.011
active: vorinostat -0.345

XPO5 (UniProt Q9HAV4)
Sequence of UniProt Q9HAV4 (Q9HAV4 whole entry, looked up): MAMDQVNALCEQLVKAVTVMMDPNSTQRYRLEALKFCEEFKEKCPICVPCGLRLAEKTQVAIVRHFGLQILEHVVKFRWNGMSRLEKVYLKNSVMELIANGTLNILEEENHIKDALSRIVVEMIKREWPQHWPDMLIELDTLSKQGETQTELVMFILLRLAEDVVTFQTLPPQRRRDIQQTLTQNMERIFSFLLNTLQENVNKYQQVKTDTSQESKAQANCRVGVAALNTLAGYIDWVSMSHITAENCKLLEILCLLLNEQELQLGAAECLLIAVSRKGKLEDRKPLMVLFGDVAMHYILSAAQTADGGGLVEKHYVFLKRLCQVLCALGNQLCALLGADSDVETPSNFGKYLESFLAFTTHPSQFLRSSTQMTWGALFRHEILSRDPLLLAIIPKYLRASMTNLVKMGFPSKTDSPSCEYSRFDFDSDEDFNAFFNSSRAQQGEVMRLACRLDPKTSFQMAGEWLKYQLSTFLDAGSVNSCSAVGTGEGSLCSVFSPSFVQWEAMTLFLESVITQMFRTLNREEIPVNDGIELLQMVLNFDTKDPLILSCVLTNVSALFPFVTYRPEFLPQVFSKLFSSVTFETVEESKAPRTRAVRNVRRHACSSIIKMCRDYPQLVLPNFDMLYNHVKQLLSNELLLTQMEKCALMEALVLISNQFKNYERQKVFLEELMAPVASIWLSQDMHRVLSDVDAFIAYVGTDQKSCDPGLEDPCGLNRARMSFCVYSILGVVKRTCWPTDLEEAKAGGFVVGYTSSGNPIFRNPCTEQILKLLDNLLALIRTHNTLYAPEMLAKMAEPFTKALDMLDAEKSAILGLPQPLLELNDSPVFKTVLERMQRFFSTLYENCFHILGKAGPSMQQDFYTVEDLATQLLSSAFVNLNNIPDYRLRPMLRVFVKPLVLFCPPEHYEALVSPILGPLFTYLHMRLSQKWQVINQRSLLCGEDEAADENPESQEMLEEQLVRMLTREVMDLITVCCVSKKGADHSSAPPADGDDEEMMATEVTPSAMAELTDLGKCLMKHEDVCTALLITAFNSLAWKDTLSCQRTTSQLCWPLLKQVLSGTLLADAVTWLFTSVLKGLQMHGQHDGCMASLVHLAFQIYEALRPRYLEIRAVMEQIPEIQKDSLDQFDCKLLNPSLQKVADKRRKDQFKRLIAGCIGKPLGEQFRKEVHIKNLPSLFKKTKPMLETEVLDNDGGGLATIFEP
active: vorinostat -0.574
inactive: [1] 0 | silmitasertib 0.035 | [2] 0.011 | entospletinib 0.015
